Screening results (PubChem)
A selection: hits, their analogues and other compounds. The true share with any hit is near 2.2%.
PLAP activator: activates human placental alkaline phosphatase; 96,000 compounds, 1.2% hits; AID 696; purified PLAP enzyme, luminescent substrate read-out; active compounds read high; activation fold at 20 µM; P05187; in the data active = activation fold above about 2
PTPN22 act: LYP (human) phosphatase activation; Q9Y2R2; 96,000 compounds, 0.11% hits; activation, % at 2 µM; recombinant LYP, DiFMUP fluorescence; 0 = plate median, 100 = signal doubled;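 active = activation at 2 µM above a set limit, the mean plus 5 SD, cut at about 37% in these data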
Target sequence (Q9Y2R2 whole entry, looked up): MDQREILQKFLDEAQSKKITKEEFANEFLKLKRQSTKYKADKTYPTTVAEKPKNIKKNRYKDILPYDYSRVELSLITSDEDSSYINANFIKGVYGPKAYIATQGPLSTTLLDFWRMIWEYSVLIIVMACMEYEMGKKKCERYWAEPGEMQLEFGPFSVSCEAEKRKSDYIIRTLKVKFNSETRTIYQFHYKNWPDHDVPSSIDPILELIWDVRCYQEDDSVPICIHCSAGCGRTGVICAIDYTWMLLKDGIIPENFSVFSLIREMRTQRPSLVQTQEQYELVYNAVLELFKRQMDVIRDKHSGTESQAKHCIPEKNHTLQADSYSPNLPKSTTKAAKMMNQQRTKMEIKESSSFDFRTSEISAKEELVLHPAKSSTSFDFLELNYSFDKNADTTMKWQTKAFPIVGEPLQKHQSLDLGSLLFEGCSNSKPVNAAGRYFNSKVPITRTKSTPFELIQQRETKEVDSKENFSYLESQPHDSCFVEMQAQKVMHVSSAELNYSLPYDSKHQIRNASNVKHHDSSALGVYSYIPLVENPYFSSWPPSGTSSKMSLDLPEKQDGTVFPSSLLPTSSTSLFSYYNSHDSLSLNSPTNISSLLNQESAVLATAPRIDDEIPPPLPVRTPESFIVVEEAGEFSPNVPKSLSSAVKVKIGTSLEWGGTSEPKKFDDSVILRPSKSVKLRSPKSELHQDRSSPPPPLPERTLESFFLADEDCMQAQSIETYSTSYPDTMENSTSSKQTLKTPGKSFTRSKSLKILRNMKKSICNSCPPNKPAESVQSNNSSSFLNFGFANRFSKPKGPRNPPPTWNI
FAK blocker: FAK (human) kinase inhibition | Q05397 | biochemical FAK kinase activity assay | inhibition, %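 (tested at 7 µM)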 | 97,000 compounds, 0.84% hits; in the data active = inhibition above about 19%;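 note: 0% = DMSO and 100% = reference compound high control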
MRP resist rev: reverses drug resistance mediated by MRP. differential viability (reversal), % at 10 µM. AID 602. 85,000 compounds, 0.04% hits. H69AR cells + 2 uM doxorubicin, CellTiter-Glo, 72 h;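 active = viability drop by adding the cancer drug above about 55%, with treated viability meeting a 40% cutoff, limit read from the data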;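 note: viability without doxorubicin minus viability with 2 µM doxorubicin for each compound; larger differential means the compound sensitizes cells more to doxorubicin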
PTPN22 inh 2: LYP (human) phosphatase inhibition; Q9Y2R2; recombinant LYP catalytic domain, DiFMUP fluorescence; 96,000 compounds, 0.21% hits; inhibition, % at 2 µM;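 active = inhibition at 2 µM at or above a set limit, the screen mean plus 3 SD, cut at about 24% in these data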;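 note: 0% = DMSO with enzyme and 100% = enzyme fully blocked by orthovanadate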
MRP1 act: MRP-1 activation; H69AR cells + doxorubicin, viability rescue, CellTiter-Glo; AID 799; 140,000 compounds, 0.61% hits; viability increase, % at 10 µM;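 active = viability gain under doxorubicin at or above a set limit, the compound median plus 3 SD, cut at about 4.7% in these data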;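 note: MRP-1 overexpressing cells given doxorubicin 25 µM after compound pretreatment; 18-22 h compound pretreatment then 72 h with doxorubicin before readout; 0% = doxorubicin-only wells and 100% = vehicle-treated cells without doxorubicin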
An asterisk follows results filed as active; nt = not tested or not shown.

SMILES | PLAP activator | PTPN22 act | FAK blocker | MRP resist rev | PTPN22 inh 2 | MRP1 act
Cc1cccc(Nc2nnc(SCC(=O)Nc3cccc(S(=O)(=O)N4CCCCC4)c3)s2)c1 | nt | nt | nt | nt | nt | -0.9
Cc1c2cc(O)c(=O)cc-2oc2cc(O)c(O)cc12 | 0.6 | -93.6 | 11.6 | nt | 93.5* | 1.0
CC(=O)Nc1ccc(S(=O)(=O)NCC(=O)OCC(=O)N2CCN(c3ccccc3)CC2)cc1 | nt | nt | nt | nt | nt | -3.4
Cc1nn(Cc2ccccc2)c(C)c1NC(=O)c1noc2c1CCc1ccccc1-2 | 1.5 | 3.8 | -2.5 | 18.4 | -7.2 | 6.5*
CC1(C)NC(=O)N(CC(=O)OCC(=O)Nc2cc(S(=O)(=O)N3CCCCCC3)ccc2Cl)C1=O | nt | nt | nt | nt | nt | -2.1
OCCN1CCN(Cc2cc(Cl)c3cccnc3c2O)CC1 | 2.2* | 3.2 | -0.9 | -19.7 | -2.1 | -2.7
Brc1ccc(-c2nc3ncccn3c2NC2CCCCC2)o1 | 1.3 | 1.4 | 0.1 | 57.9* | 0.9 | -5.6
CCCCNS(=O)(=O)c1ccc2nc(-c3cccs3)cc(C(=O)NCC(OC)OC)c2c1 | nt | nt | nt | nt | nt | -2.5
CN(CC(=O)NC(c1ccccc1)c1ccccc1)Cc1nc2ccccc2c(=O)[nH]1 | 4.9 | 6.2 | 1.6 | -45.4 | -6.2 | -1.3
Cc1sc2nc(CN3CCC(C)CC3)nc(Cl)c2c1C | nt | nt | nt | nt | nt | -5.9
Cc1ccc(-c2nc3ncccn3c2NC2CCCC2)o1 | 0.9 | 2.0 | -1.3 | 8.7 | 1.0 | -4.0
CN(C(=O)c1cc(-n2cnnc2)ccc1Cl)c1ccccc1 | nt | nt | nt | nt | nt | -2.8
COc1ccc(N2C(=O)CC(N3CCC(O)(c4cccc(C(F)(F)F)c4)CC3)C2=O)cc1 (stereo not given) | 1.2 | -12.6 | -4.3 | nt | 11.2 | 6.5*
CCn1c(CNC(=O)c2ccc(OC)c(OC)c2)nnc1SCC(=O)Nc1ccc(OC)cc1 | nt | nt | nt | nt | nt | -1.4
O=C(CSc1nnc(-c2ccc3c(c2)OCO3)o1)Nc1ncc(Cl)cc1Cl | nt | nt | nt | nt | nt | 0.1
O=C1CC(N2CCN(c3nc4ccccc4s3)CC2)C(=O)N1c1ccc(F)cc1 (stereo not given) | 1.6 | -1.1 | 2.7 | -1.3 | -0.8 | 4.9*
Cc1cc(Cl)c(S(=O)(=O)NC(C(=O)O)C(C)C)cc1OCC(=O)NC1CCCCC1 (stereo not given) | 2* | -0.9 | -1.8 | 13.2 | 3.5 | -1.8
Cc1nn(CC(=O)NNC(=S)Nc2ccccc2)c(C)c1[N+](=O)[O-] | 1.9 | -4.6 | 1.3 | nt | 8.4 | 0.5
CCN(CC)c1nc(OCCNC(=O)Nc2ccccc2)nc(N(CC)CC)n1 | 2.1* | -8.9 | 6.2 | -18.1 | 11.0 | -1.5
CCc1cc(C(=O)NNC(=S)Nc2cccc(C)c2)cs1 | nt | 5.5 | -3.4 | -1.5 | -6.1 | -1.7
Cc1nc(=O)c(-c2ccccc2)c(C)n1-c1ccc(O)cc1 | 1 | 11.0 | 1.1 | 3.0 | -9.9 | 5.3*
COc1cc(CNCc2ccccn2)ccc1OCc1c(Cl)cccc1Cl | 2* | 7.3 | -10.9 | nt | -5.1 | -4.2
CCOc1cc(CNCc2ccccn2)ccc1OCC(=O)NC1CCCCC1 | 2* | -6.9 | -1.7 | nt | 5.7 | -3.8
CC(C)(C)c1cc(/C=N/NC(=O)Cc2nc3ccccc3[nH]2)cc(C(C)(C)C)c1O | 2* | -13.0 | 1.1 | nt | 12.7 | -1.3
O=C(CSc1cccc(C(F)(F)F)c1)Nc1cc(S(=O)(=O)N2CCCC2)ccc1Cl | nt | nt | nt | nt | nt | -2.5
SMILES | PLAP activator | PTPN22 act | FAK blocker | MRP resist rev | PTPN22 inh 2 | MRP1 act
O=C(COc1cccc2ccccc12)NNC(=O)[C@@H]1CCCC[C@@H]1C(=O)O | 2* | -1.9 | -1.6 | nt | 0.3 | -0.1
Cc1ccc(SC(C)C(=O)Nc2ncn[nH]2)cc1 (stereo not given) | 2.1* | 3.8 | 1.1 | 18.2 | -4.3 | 0.3
Cc1ccc(S(=O)(=O)N2CCN(CC(=O)NC3CCCc4ccccc43)CC2)cc1C (stereo not given) | 2.1* | 6.0 | -0.1 | nt | -7.5 | -3.3
COc1ccc(Nc2nnc(Cc3ccc(Cl)cc3)c(=O)[nH]2)c(OC)c1 | 1.5 | nt | nt | 2.4 | nt | 7.0*
Oc1ccc(Br)cc1/C=N/N1CCCCC1 | nt | nt | nt | nt | nt | 1.5
COCCN(C(=O)CSc1nnc(Nc2ccccc2F)s1)c1c(N)n(Cc2ccccc2)c(=O)[nH]c1=O | 2.2* | 3.7 | -0.8 | nt | -6.4 | -1.4
CC(=O)NN1C(=O)/C(=C/c2ccc(C(C)C)cc2)SC1=S | nt | nt | nt | nt | nt | 4.7*
Cc1cc(C)nc(SCc2nnc(SCC(=O)Nc3nc(-c4ccccc4)cs3)n2-c2ccccc2)n1 | 2* | -4.8 | -1.5 | 1.2 | 3.9 | -1.0
O=C(O)CCCCCNc1nc(=S)[nH]c2ccccc12 | 1.1 | -23.8 | -2.4 | -8.3 | 26.7* | 0.1
COc1ccccc1CNC(=O)COC(=O)c1n[nH]c2ccccc12 | 2.3* | -1.9 | 1.8 | 7.9 | 4.2 | -1.8
N=C(N)SCc1nc2ccccc2c(=O)n1-c1ccccc1Cl | 1.5 | -11.4 | 3.5 | nt | 15.0 | 3.4
COC(=O)[C@@]1(Cc2ccc(F)cc2)[C@H]2c3cc(C(=O)N(C)C)n(Cc4c(CO)[nH]cc(C)c4=O)c3C[C@H]2CN1C(=O)c1ccccc1 | nt | nt | nt | nt | nt | -1.8
Cc1c(CN(C)C(=O)/C=C/c2ccc([N+](=O)[O-])cc2)cnn1C | nt | nt | nt | nt | nt | -0.7
CC1CCc2c(C(=O)OCC(=O)Nc3cccc(S(=O)(=O)N4CCCCCC4)c3)csc2C1 (stereo not given) | nt | nt | nt | nt | nt | 5.1*
COc1ccc(CNC(=O)C(C)N(Cc2ccco2)C(=O)c2snc(C(N)=O)c2N)cc1 (stereo not given) | 1.6 | -1.8 | 10.6 | -4.3 | 1.5 | -3.1
CCN(CC)CC(C)CNC(=O)CN1C(=O)CSc2ccc(S(=O)(=O)N3CCOCC3)cc21 (stereo not given) | nt | nt | nt | nt | nt | -1.6
O=C(NC1CCCC1)C(c1c[nH]c2ccccc12)N(C(=O)Cn1nnc(-c2ccc(Cl)cc2)n1)c1ccccc1 (stereo not given) | 1.2 | 0.4 | 1.3 | nt | -2.9 | 11.0*
CCOC(=O)Cc1csc(NC(=O)CSc2nc(N)c3c(C)c(C)sc3n2)n1 | 0.9 | -1.2 | 2.2 | 13.0 | 2.2 | -2.8
COc1ccc(C(=O)NNC(=S)NC2CCCCC2)cc1OC | 2.5* | -9.5 | -3.7 | nt | 11.3 | 1.2
Cc1cc(C)n(-c2nc(N(c3ccccc3)c3ccccc3)nc(-n3nc(C)cc3C)n2)n1 | nt | -16.1 | 3.7 | 2.8 | 15.0 | -0.8
CC(OC(=O)CNC(=O)c1ccccc1F)C(=O)Nc1nc(-c2ccccc2)cs1 (stereo not given) | nt | nt | nt | nt | nt | 1.6
COc1cccc(C(=O)Oc2c(CN3CCOCC3)cc(Cl)c3cccnc23)c1 | 2.6* | -0.9 | -0.1 | 1.3 | 2.8 | -7.4
COc1ccc(Cc2nc(-c3ccc(Br)cc3)no2)cc1 | 0.9 | nt | nt | 4.2 | nt | 0.5
CCc1noc(C)c1C(=O)Nc1nc(-c2cc(C)ccc2C)c(C)s1 | 0.9 | -7.6 | 2.9 | nt | 11.4 | 5.5*
COc1ccc(/C=C/C(=O)c2ccc3c4c(cccc24)CC3)cc1OC | nt | nt | nt | nt | nt | -5.2
CC(=O)Nc1ccc2nc(-c3cccnc3)[nH]c2c1 | nt | nt | nt | -0.8 | nt | -3.4
Cc1sc2nc(C3CC3)nc(N3CCN(S(=O)(=O)c4ccc(F)cc4)CC3)c2c1C | 1.3 | -10.0 | 0.1 | -20.9 | 10.5 | 6.6*
Cc1cc(C)cc(OC(=O)CCN2C(=O)c3ccccc3C2=O)c1 | nt | 6.6 | 3.1 | -1.6 | -6.1 | -3.5
CCOc1ccc2nc(NC(=O)C(NS(=O)(=O)c3cccc4nsnc34)C(C)C)sc2c1 (stereo not given) | 2.4* | -4.7 | -7.4 | -2.0 | 4.2 | 0.9
O=C(CSc1nc2ccc(NC(=O)CSc3nnnn3-c3ccccc3)cc2s1)Nc1ccccc1 | nt | nt | nt | nt | nt | -4.0
